From PubChem BioAssay (EPA / NIEHS)
Activity calls are given as the source filed them. How the source made its calls: active means hit-call score of the fitted dose curve at least 0.9, where 1 is the maximum; inactive means score below 0.9.

Columns and labels:
Conditions in all cases: mRNA level, 48 h; actives raise or lower the signal
[1] = read-out: Cytochrome P450 (CYP24A1), CYP24A1 (gene 1591); assay: LTEA_HepaRG_CYP24A1: Life Technologies and Expression Analysis (LTEA) Assay for Cytochrome P450 (CYP24A1) using HepaRG (AID 2283478)
How it was run: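 mRNA of CYP24A1 quantified by TaqMan qRT-PCR (ACTB/GAPDH/POLR2A normalization) after 48 h chemical exposure of HepaRG cells, top concentration 100 uM, half-log steps, 0.5% DMSO vehicle, duplicates. Curves fitted bidirectionally against DMSO baseline.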

[2] = read-out: Cytochrome P450 (CYP1A2), CYP1A2 (gene 1544); assay: LTEA_HepaRG_CYP1A2: Life Technologies and Expression Analysis (LTEA) Assay for Cytochrome P450 (CYP1A2) using HepaRG (AID 2283479)
How it was run: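 CYP1A2 transcript measured by TaqMan qRT-PCR against three housekeeping genes after 48-hour chemical exposure of HepaRG cells. Eight-point half-log series topping at 100 uM in 0.5% DMSO, duplicates; gain or loss fitted relative to vehicle.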

[3] = read-out: Cytochrome P450 (CYP2B6), CYP2B6 (gene 1555); assay: LTEA_HepaRG_CYP2B6: Life Technologies and Expression Analysis (LTEA) Assay for Cytochrome P450 (CYP2B6) using HepaRG (AID 2283481)
How it was run: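 CYP2B6 transcript level quantified by qRT-PCR against three housekeeping genes, fitted bidirectionally relative to DMSO. HepaRG cultures received chemicals for 48 h, 8-point half-log series from 100 uM in 0.5% DMSO, duplicate wells, serum-free induction medium.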

[4] = read-out: Cytochrome P450 2C19 (Homo sapiens) (UniProt P33261); assay: LTEA_HepaRG_CYP2C19: Life Technologies and Expression Analysis (LTEA) Assay for CYP2C19 using HepaRG (AID 2283482)
How it was run: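 CYP2C19 transcript levels by qRT-PCR, normalized to three housekeeping genes, in HepaRG cells after 48 h chemical exposure. Eight-point half-log series topping at 100 uM, 0.5% DMSO vehicle. Increases and decreases both fitted against DMSO.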

CYP2C8 (gene 1558) = assay: LTEA_HepaRG_CYP2C8: Life Technologies and Expression Analysis (LTEA) Assay for CYP2C8 using HepaRG (AID 2283483)
How it was run: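 HepaRG (human liver line), 48 h chemical exposure, 8-pt half-log series from 100 uM, 0.5% DMSO vehicle. Readout: CYP2C8 transcript by qRT-PCR, housekeeping-normalized. Bidirectional fit vs DMSO baseline.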

CYP2C9 (gene 1559) = assay: LTEA_HepaRG_CYP2C9: Life Technologies and Expression Analysis (LTEA) Assay for CYP2C9 using HepaRG (AID 2283484)
How it was run: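 HepaRG, 48 h dosing, 8-pt half-log series, top 100 uM, 0.5% DMSO vehicle. Read-out: CYP2C9 transcript by TaqMan qRT-PCR, housekeeping-normalized (ACTB/GAPDH/POLR2A). Gain or loss fitted vs DMSO baseline.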

CYP4A11 (gene 1579) = assay: LTEA_HepaRG_CYP4A11: Life Technologies and Expression Analysis (LTEA) Assay for CYP4A11 using HepaRG (AID 2283486)
How it was run: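 Readout is CYP4A11 transcript level by qRT-PCR, normalized to three housekeeping genes and fitted bidirectionally against 0.5% DMSO. Human HepaRG cells were treated 48 h, in duplicate, with an 8-point half-log series topping at 100 uM.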

[5] = read-out: cysteine-aspartic acid protease (CASP8), CASP8 (gene 841); assay: LTEA_HepaRG_CASP8: Life Technologies and Expression Analysis (LTEA) Assay for cysteine-aspartic acid protease (CASP8) using HepaRG (AID 2283480)
How it was run: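 qRT-PCR readout of CASP8 mRNA, normalized to three housekeeping genes, after 48 h chemical exposure of HepaRG cells; 8-point half-log series, top 100 uM, 0.5% DMSO vehicle. Bidirectional curve fitting against DMSO baseline.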

CYP2E1 (gene 1571) = assay: LTEA_HepaRG_CYP2E1: Life Technologies and Expression Analysis (LTEA) Assay for CYP2E1 using HepaRG (AID 2283485)
How it was run: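 CYP2E1 transcript measured by Fluidigm qRT-PCR against three housekeeping genes in human HepaRG cells treated 48 h (top 100 uM, half-log steps, 0.5% DMSO vehicle). Gain or loss fitted relative to DMSO baseline.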

Sequence of Cytochrome P450 2C19 (Homo sapiens) (P33261 whole entry, looked up): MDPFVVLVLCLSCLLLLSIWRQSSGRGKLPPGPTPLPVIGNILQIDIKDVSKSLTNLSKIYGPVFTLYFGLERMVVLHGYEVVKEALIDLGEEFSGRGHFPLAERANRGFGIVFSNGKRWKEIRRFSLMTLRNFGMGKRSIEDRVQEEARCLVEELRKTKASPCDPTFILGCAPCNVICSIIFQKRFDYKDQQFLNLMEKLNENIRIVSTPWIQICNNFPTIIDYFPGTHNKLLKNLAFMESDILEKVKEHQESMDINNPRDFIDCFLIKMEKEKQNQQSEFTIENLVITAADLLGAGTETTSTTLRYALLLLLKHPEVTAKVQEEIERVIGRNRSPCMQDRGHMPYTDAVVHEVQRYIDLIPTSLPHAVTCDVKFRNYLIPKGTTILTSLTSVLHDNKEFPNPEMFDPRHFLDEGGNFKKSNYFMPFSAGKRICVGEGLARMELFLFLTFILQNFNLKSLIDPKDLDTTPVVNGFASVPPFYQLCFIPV

Row | Structure (SMILES) | outcome [1] | AC50 [2] | outcome [3] | outcome [4] | outcome (CYP2C8 (gene 1558)) | outcome (CYP2C9 (gene 1559)) | outcome (CYP4A11 (gene 1579)) | outcome [2] | outcome [5] | AC50 [3] | AC50 [4] | AC50 (CYP2C8 (gene 1558)) | AC50 (CYP2E1 (gene 1571)) | AC50 (CYP4A11 (gene 1579)) | outcome (CYP2E1 (gene 1571))
1 | CC(C)N(C(=O)SCC(Cl)=C(Cl)Cl)C(C)C | inactive | 73.5 µM (active) | inactive | inactive | inactive | inactive | inactive | – | – | – | – | – | – | – | –
2 | CC(C1CC1)C(O)(Cn1cncn1)c1ccc(Cl)cc1 (stereo not given) | inactive | – | – | – | – | inactive | – | inactive | inactive | 1.06 µM (active) | 12.8 µM (active) | 0.327 µM (active) | 49.5 µM (active) | 49.8 µM (active) | –
3 | COP(=O)(OC)OC(Br)C(Cl)(Cl)Br (stereo not given) | inactive | 26.3 µM (active) | – | inactive | inactive | inactive | inactive | – | inactive | 2.45 µM (active) | – | – | – | – | inactive
4 | CCCCSP(=O)(SCCCC)SCCCC | inactive | 13 µM (active) | – | – | inactive | inactive | – | – | inactive | 12.5 µM (active) | 12.8 µM (active) | – | 63.4 µM (active) | 76.2 µM (active) | –
5 | S=C1NCCN1 | inactive | – | – | inactive | inactive | inactive | inactive | inactive | inactive | 10.3 µM (active) | – | – | – | – | inactive
6 | CNc1cnn(-c2cccc(C(F)(F)F)c2)c(=O)c1Cl | inactive | 6.1 µM (active) | – | – | inactive | inactive | inactive | – | inactive | 6.51 µM (active) | 21.6 µM (active) | – | 41.1 µM (active) | – | –
7 | COc1cccc(C(=O)NN(C(=O)c2cc(C)cc(C)c2)C(C)(C)C)c1C | inactive | 18.7 µM (active) | – | – | – | inactive | inactive | – | inactive | 1.16 µM (active) | 1.49 µM (active) | 3.61 µM (active) | 23.5 µM (active) | – | –
8 | CC[C@H](C)[C@H]1O[C@]2(C=C[C@@H]1C)C[C@@H]1C[C@@H](C/C=C(\C)[C@@H](O[C@H]3C[C@H](OC)[C@@H](O[C@H]4C[C@H](OC)[C@@H](NC)[C@H](C)O4)[C@H](C)O3)[C@@H](C)/C=C/C=C3\CO[C@@H]4[C@H](O)C(C)=C[C@@H](C(=O)O1)[C@]34O)O2 | inactive | – | – | – | inactive | inactive | – | inactive | inactive | 11.6 µM (active) | 12.6 µM (active) | – | 5.32 µM (active) | 11.7 µM (active) | –
9 | COP(=O)(OC)C(O)C(Cl)(Cl)Cl (stereo not given) | – | – | – | – | – | – | – | – | inactive | – | – | – | – | – | –
10 | O=c1ccc(=O)[nH][nH]1 | inactive | – | – | inactive | inactive | inactive | inactive | inactive | inactive | 4.2 µM (active) | – | – | 16 µM (active) | – | –
